In PubChem BioAssay (NCI):
The panel holds about 83,000 compounds, 20% with a hit somewhere; the sample as a whole holds those more often.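 Negative percent growth values reflect cell death: -40 means 40% of the cells present at the start died, and -100 means all died.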 Active and inactive are the calls of the source. The calls were made as follows: active = growth percent below 10; inactive = the rest.

Columns and labels:
Experiment in all cases: NCI-60 one-dose screen, 48 h (100 = growth as untreated, 0 = no growth, -100 = all killed)
Conditions in all cases: 10 µM
SR leukemia = test system: SR leukemia
RPMI-8226 leukemia = test system: RPMI-8226 leukemia
OVCAR-8 ovarian = test system: OVCAR-8 ovarian
OVCAR-5 ovarian = test system: OVCAR-5 ovarian
OVCAR-4 ovarian = test system: OVCAR-4 ovarian
SK-OV-3 ovarian = test system: SK-OV-3 ovarian
IGROV1 ovarian = test system: IGROV1 ovarian
OVCAR-3 ovarian = test system: OVCAR-3 ovarian
HS 578T breast = test system: HS 578T breast
NCI/ADR-RES ovarian = test system: NCI/ADR-RES ovarian
T-47D breast = test system: T-47D breast
BT-549 breast = test system: BT-549 breast
MDA-MB-435 melanoma = test system: MDA-MB-435 melanoma
SW-620 colon = test system: SW-620 colon
MCF7 breast = test system: MCF7 breast
HCT-116 colon = test system: HCT-116 colon
HCC-2998 colon = test system: HCC-2998 colon
KM12 colon = test system: KM12 colon

Measured: growth

COc1cc(-c2nn(-c3cccc(NC(=O)CCN4CCN(c5ccccc5)CC4)c3)cc2-c2ccncc2)ccc1Cl
inactive: RPMI-8226 leukemia 20.6% | OVCAR-8 ovarian 22.6% | OVCAR-5 ovarian 47.5% | OVCAR-4 ovarian 34% | SK-OV-3 ovarian 26.7% | IGROV1 ovarian 32.7% | OVCAR-3 ovarian 16.2% | HS 578T breast 31.8% | NCI/ADR-RES ovarian 21% | T-47D breast 17.5% | BT-549 breast 12.6% | MDA-MB-435 melanoma 16.8% | SW-620 colon 24.5% | MCF7 breast 12.6% | HCT-116 colon 11.8% | HCC-2998 colon 28.5% | KM12 colon 13.3%
active: SR leukemia 4.54%

COc1ccc2nc3cc(Cl)ccc3c(Nc3cc(CN4CCCC4)c(O)c(CN4CCCC4)c3)c2n1
inactive: OVCAR-8 ovarian 10.5% | SK-OV-3 ovarian 29.8% | IGROV1 ovarian 27.6% | OVCAR-3 ovarian 23.9% | HS 578T breast 15.5% | NCI/ADR-RES ovarian 10.1% | T-47D breast 13.1% | KM12 colon 11.8%
active: SR leukemia -18.6% | RPMI-8226 leukemia -3.6% | OVCAR-5 ovarian 6.64% | OVCAR-4 ovarian -16.3% | BT-549 breast -37% | MDA-MB-435 melanoma -94% | SW-620 colon 7.17% | MCF7 breast -11.9% | HCT-116 colon 6.62% | HCC-2998 colon -31.8%

CCCN1CN2C(=O)N3CN(CCC)CN4C(=S)N(C1)C2C34 (configuration not stated)
inactive: SR leukemia 79.3% | RPMI-8226 leukemia 105% | OVCAR-8 ovarian 108% | OVCAR-5 ovarian 95.2% | OVCAR-4 ovarian 103% | SK-OV-3 ovarian 86.1% | IGROV1 ovarian 99.3% | OVCAR-3 ovarian 103% | HS 578T breast 113% | NCI/ADR-RES ovarian 103% | T-47D breast 90% | BT-549 breast 89.5% | MDA-MB-435 melanoma 106% | SW-620 colon 108% | MCF7 breast 87.7% | HCT-116 colon 82.9% | HCC-2998 colon 106% | KM12 colon 101%

COc1cc(C2C(C#N)=C(N)Oc3cc(O)ccc32)cc(OC)c1OC (configuration not stated)
inactive: SR leukemia 11.4% | RPMI-8226 leukemia 15.5% | OVCAR-8 ovarian 34.4% | OVCAR-5 ovarian 35.5% | OVCAR-4 ovarian 49.7% | SK-OV-3 ovarian 44.2% | IGROV1 ovarian 34.9% | HS 578T breast 20% | NCI/ADR-RES ovarian 38.4% | T-47D breast 16% | BT-549 breast 58.5% | SW-620 colon 21.4% | MCF7 breast 19.9% | HCT-116 colon 17.8% | HCC-2998 colon 27.6% | KM12 colon 15.8%
active: OVCAR-3 ovarian -38.2% | MDA-MB-435 melanoma -44.9%
